These results are taken from the supplement of paper PMC6555819.

The test system of one test is VDR:RXRa (NR concentration 270 nM, RXRa partner concentration 90 nM). Put plainly: PBM binding z-score (relative to random genomic background probes); higher = stronger binding; sequences stand for … in GC…GCGATTGACAGCGTAGAATGAAGG
The method in brief: (§1)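 Binding z-scores take random background probes as their reference. They come from custom Agilent 4×180K protein-binding microarrays incubated 1 h with ligand-free nuclear receptor dimers, with antibodies against each partner (one per run) detecting binding. Scanned fluorescence was regression-normalized.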
Take ACTAGCAGGCGAAGGGTCACTCAAGATTAGTCCG: the PBM binding z-score is 2.23.

On to ATATGTAGGCTATCGGGTCATTCAGTTTGCGCAT, for which the PBM binding z-score was 4.58.

As for ATATGTACGTTACATCCGGGTCATTCAGGCTATG, the PBM binding z-score was 3.54.

Regarding CCTGCTAGGTCAATGGTCAGCGAAAGCAGCTCGC, the PBM binding z-score is 0.881.

TCTTGGAGATCAACAGGAGGTTAAGAAAGATCGA returned a PBM binding z-score of 0.539.

Consider TCTTGTAGATCAACAGGAAGTTAAGAAAGATCGA, for which the PBM binding z-score was -0.0912.

The sequence TAGCCTAGGTCATGGACCAGTATACCACGCGAAC came in with a PBM binding z-score of 2.13.

Take TCTCGGAGGACACGAAAGGTCCGAGCTCGACATC: the PBM binding z-score was -0.242.

Turning to CCTAGTTGGTCAGAAGGTCACACACCGGATATGA, the PBM binding z-score was 3.5.

Take CCTTACGGGACACTGACAGGTTATAGCATTTGGA: the PBM binding z-score is -0.00746.

Regarding GATTCAGGGTCAAGGCCAGAGTACGCGTATTGAT, the PBM binding z-score is 4.89.

In turn, TTGCCTAGGTCAGATCGGGCCAGTATACGCTATA showed a PBM binding z-score of 0.82.

Sequence TTACCAAGGTGAGCTGAGGTCGTTGACCCAACTC registered a PBM binding z-score of 3.96.

For a further test, the system named is VDR homodimer (NR concentration 270 nM). Described as above. The method in brief: as §1
GATACAGGGTCAGGTAGAGGCCAGAGTATGGAAA had a PBM binding z-score of 1.25.

In turn, TTACCAAGGTGAGCTGAGGTCCTTGATCCAACTC came in with a PBM binding z-score of -0.397.

As to AGAACGAGGGCAATGAGTTGAGAGCACGGGTGGC, the PBM binding z-score was 2.08.

ATCGATAGGTCGTGAGGTGAGTATACAGAAAGGC returned a PBM binding z-score of 0.361.

Turning to GATACAGGGTCAAGGCAAGAGTACGCGTATTGAT, the PBM binding z-score stood at 2.31.

On to TCTAGTTGGTCACGCAGGTCACACACGACGGGTA, for which the PBM binding z-score was found to be 1.76.

CTCGAAAGGTCGTGCTCAGGTGACTATACCAAAC showed a PBM binding z-score of 0.845.

For the sequence CATACTGGGCCAAAGGTCATTGATTCCAATGCTC, the PBM binding z-score came out at 2.42.

Turning to TCGAGTAGGTTACCAATAGGGCATTCAGCTTTCT, the PBM binding z-score is -0.368.

Take CGTCCAAGGTCAAGGTCAGTGATAGAGACTCGAA: the PBM binding z-score turned out to be 3.53.

In turn, ATATGTAGGATACATCCGGGTCATTCAGGCTATG yielded a PBM binding z-score of 2.23.

With TCTAGTTGGTCAAGGAGGTCACACACGACGGGTA, the PBM binding z-score is 2.71.

Regarding GCATATACGTAATACAAGGTGAAAGTCCGATTGT, the PBM binding z-score was found to be 0.207.

ACTAGTTGGACAGCTGAGGTCACACACAATTCGG: the PBM binding z-score is 2.99.

For the sequence CCTAGTTGGTCAAGGTCACACGCGCTATAGGTAC, the PBM binding z-score was 3.41.

ATATGTAGGTTACGGGTCATTCAGGTTGGTTCGC displayed a PBM binding z-score of 3.37.

ATCGAAAGCTCGTGAGGTGAGTATACAGAAAGGC displayed a PBM binding z-score of -0.704.

As to CCTATTAGTTGACCATCAGGGCAACCGAAGCTCG, the PBM binding z-score amounted to 0.592.

As for TCGAGTAGGTGAGTCGGGGCATTCAGCCAACATA, the PBM binding z-score came to 0.0574.

Sequence ACTAGTTGGTCAGCTGAGCTCACACACAATTCGG displayed a PBM binding z-score of -0.289.

For the sequence TCTTGTAGATCAAAGGGTAAGAAAGCCGAAGCCT, the PBM binding z-score was -0.525.

As to TATACAGGGTCAAAGGCCAGAATACGAATGTCGA, the PBM binding z-score worked out at 2.6.

Sequence TCTCGGAGGACATGAAGGTCAGAGCTTTCCAGAG yielded a PBM binding z-score of 1.2.

TTACCAAGGTGAAGGTCGTTGAGCCCTCTGTAGA yielded a PBM binding z-score of 0.688.

Sequence TCTGCTAGGTCAGTTGGTCAGCTATCGAGCTGCC registered a PBM binding z-score of -0.608.

ACTAGCAGGCGAAGGGTCACTCAAGATTAGTCCG returned a PBM binding z-score of 0.989.

The sequence ATATGTAGGCTATCGGGTCATTCAGTTTGCGCAT yielded a PBM binding z-score of 3.16.

For ATATGTACGTTACATCCGGGTCATTCAGGCTATG, the PBM binding z-score is 2.95.

CCTGCTAGGTCAATGGTCAGCGAAAGCAGCTCGC yielded a PBM binding z-score of -0.0463.

Regarding TCTTGGAGATCAACAGGAGGTTAAGAAAGATCGA, the PBM binding z-score is -0.283.

Consider TCTTGTAGATCAACAGGAAGTTAAGAAAGATCGA, for which the PBM binding z-score was -0.551.

For TAGCCTAGGTCATGGACCAGTATACCACGCGAAC, the PBM binding z-score is 0.57.

For the sequence TCTCGGAGGACACGAAAGGTCCGAGCTCGACATC, the PBM binding z-score stood at 0.0895.

TCTTGTAGATGAACAGGAGGTTAAGAAAGATCGA returned a PBM binding z-score of -0.297.

CCTAGTTGGTCAGAAGGTCACACACCGGATATGA: the PBM binding z-score came to 2.21.

As to CCTTACGGGACACTGACAGGTTATAGCATTTGGA, the PBM binding z-score was -0.0453.

For GATTCAGGGTCAAGGCCAGAGTACGCGTATTGAT, the PBM binding z-score was found to be 3.02.

As to TTGCCTAGGTCAGATCGGGCCAGTATACGCTATA, the PBM binding z-score is -0.389.

TTACCAAGGTGAGCTGAGGTCGTTGACCCAACTC: the PBM binding z-score worked out at 1.65.
